This note sets out measurements from PubChem BioAssay (NCATS).

Assay [1] addresses Bile acid receptor (Homo sapiens) (UniProt Q96RI1). Put plainly: qHTS assay for small molecule antagonists of farnesoid X receptor signaling (AID 588526). Note: % is set by controls: 0 for no effect and ±100 for the full control effect. An outline of the steps:
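Beta-lactamase reporter antagonist mode: HEK293T FXR-UAS-bla cells, titrated compound, CDCA stimulation, 16 h 37 C, CCF4 dye 2 h RT. Data normalized to CDCA 50 uM and DMSO; Hill-fit IC50.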

Assay [2] has the same target. Put plainly: qHTS assay for small molecule agonists of farnesoid X receptor signaling (AID 588527).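 Note: 0% = vehicle basal and 100% = reference agonist.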 The settings on record: HEK293T FXR-UAS-bla, beta-lactamase ratio, 16 h; activation: stronger effect = higher value. An outline of the steps:
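Quantitative HTS used FXR-UAS-bla HEK293T cells with 16 h compound incubation at 37 C. EC50 values came from concentration-response curves normalized to chenodeoxycholic acid.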

The target in assay [3] is Glucocorticoid receptor (Homo sapiens) (UniProt P04150). The assay can be described thus: qHTS assay for small molecule agonists of glucocorticoid receptor signaling (AID 588532; active = well fitted curve in the direction sought with a large enough effect in the signal ratio, with a control signal flat; the % refers to the signal ratio;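 note: 100% = dexamethasone at 0.1 µM and 0% = DMSO only wells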). The following applies: HeLa MMTV-bla, beta-lactamase ratio, agonist, 18 h; activation: stronger effect = higher value, percent of dexamethasone control, DMSO zero. An outline of the steps: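 Using MMTV-bla HeLa cells in medium with 1% stripped FBS and 25 mM HEPES, compounds were titrated and incubated overnight-length (18 h). Beta-lactamase cleavage of CCF4 was quantified by dual-emission fluorescence.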
Chain of Glucocorticoid receptor (Homo sapiens) (P04150 whole entry, looked up): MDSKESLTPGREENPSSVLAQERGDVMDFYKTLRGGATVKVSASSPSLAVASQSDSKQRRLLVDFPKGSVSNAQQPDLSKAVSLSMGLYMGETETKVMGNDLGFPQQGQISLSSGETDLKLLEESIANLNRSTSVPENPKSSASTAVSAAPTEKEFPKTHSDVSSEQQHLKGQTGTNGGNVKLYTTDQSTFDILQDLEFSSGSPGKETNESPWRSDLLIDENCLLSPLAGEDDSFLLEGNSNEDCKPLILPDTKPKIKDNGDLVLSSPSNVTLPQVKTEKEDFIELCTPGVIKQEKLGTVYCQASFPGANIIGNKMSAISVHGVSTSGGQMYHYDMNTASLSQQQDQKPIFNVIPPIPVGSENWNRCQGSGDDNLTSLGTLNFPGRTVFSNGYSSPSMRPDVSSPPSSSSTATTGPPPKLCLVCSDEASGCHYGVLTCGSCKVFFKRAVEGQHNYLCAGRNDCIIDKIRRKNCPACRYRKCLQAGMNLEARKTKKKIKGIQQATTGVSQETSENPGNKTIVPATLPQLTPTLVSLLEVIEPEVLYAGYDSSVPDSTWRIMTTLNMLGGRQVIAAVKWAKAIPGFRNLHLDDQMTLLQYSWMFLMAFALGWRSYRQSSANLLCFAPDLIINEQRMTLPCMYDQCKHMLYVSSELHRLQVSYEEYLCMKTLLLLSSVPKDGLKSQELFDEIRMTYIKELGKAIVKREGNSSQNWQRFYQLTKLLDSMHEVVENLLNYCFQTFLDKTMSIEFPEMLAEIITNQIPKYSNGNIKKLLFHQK

The nature of assay [4]: qHTS assay for small molecule antagonists of peroxisome proliferator-activated receptor delta signaling (AID 588535; active = well fitted inhibition curve with a large enough effect in the signal ratio, with a control signal flat, not every such curve was filed as active; the % refers to the signal ratio;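 for max response: cells co-treated with a PPAR-delta agonist as stimulator during compound exposure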). The settings on record: HEK293T PPARd-UAS-bla, beta-lactamase FRET ratio, 18 h; 460 nm channel. Summed up: (§1)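 Antagonist-mode qHTS using GeneBLAzer PPAR-delta-UAS-bla HEK293T cells; compound exposure 18 hrs at 37 C over a titration. Ratiometric CCF4 fluorescence at 460/530 nm; concentration-response points fitted to the Hill equation.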

The target in assay [5] is Peroxisome proliferator-activated receptor delta (Homo sapiens) (UniProt Q03181). The description is as above. Summed up:
as §1

Assay [6] deals with Peroxisome proliferator-activated receptor gamma (Homo sapiens) (UniProt P37231). Put plainly: qHTS assay for small molecule agonists of peroxisome proliferator-activated receptor gamma signaling (AID 588536; active = well fitted curve in the direction sought with a large enough effect in the signal ratio, with a control signal flat, not every such curve was filed as active; the % refers to the signal ratio;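 note: 0% = DMSO basal wells and 100% = rosiglitazone at 2 µM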). An outline of the steps:
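Using GeneBLAzer HEK293 cells, response was quantified by CCF4 fluorescence and normalized between basal DMSO (0%) and rosiglitazone 2 uM (100%); curves yielded half-maximal stimulation concentration and efficacy.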

In assay [7] the target is Retinoic acid receptor RXR-alpha (Homo sapiens) (UniProt P19793). The assay can be described thus: qHTS assay for small molecule antagonists of retinoid X receptor alpha signaling (AID 588546; active = well fitted inhibition curve with a large enough effect in the signal ratio, with a control signal flat, not every such curve was filed as active; the % refers to the signal ratio; note: potency is the fitted concentration of half-maximal effect;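 for max response: cells stimulated with 9-cis-retinoic acid as agonist; % is set by controls: 0 for no effect and ±100 for the full control effect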). The settings on record: HEK293T RXRa-UAS-bla, beta-lactamase ratio, antagonist mode. Summed up:
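Beta-lactamase reporter inhibition, read as CCF4 fluorescence ratio (ex 405, em 460/530 nm) after 2 h at RT. HEK293T UAS-bla cells, 2500/well, were stimulated with 9-cis-RA at 500 or 100 nM final alongside test compound for 18 h at 37 C.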

In assay [8] the target is Thyroid hormone receptor beta (Homo sapiens) (UniProt P10828). The assay can be described thus: qHTS assay for small molecule antagonists of thyroid hormone receptor beta signaling (AID 588547; active = well fitted inhibition curve with a large enough effect in the signal ratio, with a control signal flat, not every such curve was filed as active; the % refers to the signal ratio; note: potency is the fitted concentration of half-maximal effect;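 for activity change % (negative = inhibition): cells stimulated with 0.4 nM T3 agonist during compound exposure; % is set by controls: 0 for no effect and ±100 for the full control effect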). The following applies: TR-UAS-bla HEK293, beta-lactamase ratio, antagonist mode, 18 h. Summed up: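 Inhibition of T3-driven (0.4nM final) beta-lactamase reporter activity was measured over 0.59 nM to 92 uM compound after 18 h at 37 C. The cells were GripTite HEK293 TR-UAS-bla in charcoal/dextran-stripped serum, with CCF4 ratio read-out and IC50 from Hill fits.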
Chain of Thyroid hormone receptor beta (Homo sapiens) (P10828 whole entry, looked up): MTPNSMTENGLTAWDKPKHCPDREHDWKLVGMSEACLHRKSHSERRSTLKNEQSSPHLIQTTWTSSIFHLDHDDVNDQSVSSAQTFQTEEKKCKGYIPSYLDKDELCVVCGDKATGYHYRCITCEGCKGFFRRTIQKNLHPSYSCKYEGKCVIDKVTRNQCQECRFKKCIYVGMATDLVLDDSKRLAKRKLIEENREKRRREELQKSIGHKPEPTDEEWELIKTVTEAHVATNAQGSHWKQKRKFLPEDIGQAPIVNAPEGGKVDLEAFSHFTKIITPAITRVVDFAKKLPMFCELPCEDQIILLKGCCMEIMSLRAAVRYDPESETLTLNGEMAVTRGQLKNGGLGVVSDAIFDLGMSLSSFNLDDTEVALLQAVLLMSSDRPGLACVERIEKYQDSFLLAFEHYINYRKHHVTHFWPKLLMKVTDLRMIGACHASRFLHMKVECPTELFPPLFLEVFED

Assay [9] can be described thus: S16 Schwann cell PMP22 intronic element beta-lactamase assay (AID 624044).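 Note: 0% = DMSO and -100% = potassium clavulanate positive control; nearly all actives have a fitted effect of over 15% in size.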 The following applies: S16 rat Schwann cells, PMP22 element beta-lactamase FRET, 24 h; ratio activity, negative = inhibition: at 38.3 µM (top of the series). An outline of the steps: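 Beta-lactamase reporter under a PMP22 intronic regulatory element in stable S16 rat Schwann cells; 24 h compound exposure. 460 nm blue signal normalized between DMSO (0%) and potassium clavulanate, with 535 nm FRET tracking viability; curves classed by r2 and response.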

The target of assay [10] is Estrogen receptor (Homo sapiens) (UniProt P03372). Put plainly: qHTS assay for small molecule agonists of estrogen receptor alpha signaling (AID 588514).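 Note: 0% = vehicle only and 100% = reference agonist; nearly all actives have a fitted effect of over 70% in size.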 An outline of the steps: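 Read-out: CCF4 fluorescence from a beta-lactamase reporter in ER-alpha-UAS-bla HEK 293 cells after 18 hrs of compound exposure at 37 C. Normalized to 20 nM 17-beta-estradiol (100%) and DMSO (0%).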
Chain of Estrogen receptor (Homo sapiens) (P03372 whole entry, looked up): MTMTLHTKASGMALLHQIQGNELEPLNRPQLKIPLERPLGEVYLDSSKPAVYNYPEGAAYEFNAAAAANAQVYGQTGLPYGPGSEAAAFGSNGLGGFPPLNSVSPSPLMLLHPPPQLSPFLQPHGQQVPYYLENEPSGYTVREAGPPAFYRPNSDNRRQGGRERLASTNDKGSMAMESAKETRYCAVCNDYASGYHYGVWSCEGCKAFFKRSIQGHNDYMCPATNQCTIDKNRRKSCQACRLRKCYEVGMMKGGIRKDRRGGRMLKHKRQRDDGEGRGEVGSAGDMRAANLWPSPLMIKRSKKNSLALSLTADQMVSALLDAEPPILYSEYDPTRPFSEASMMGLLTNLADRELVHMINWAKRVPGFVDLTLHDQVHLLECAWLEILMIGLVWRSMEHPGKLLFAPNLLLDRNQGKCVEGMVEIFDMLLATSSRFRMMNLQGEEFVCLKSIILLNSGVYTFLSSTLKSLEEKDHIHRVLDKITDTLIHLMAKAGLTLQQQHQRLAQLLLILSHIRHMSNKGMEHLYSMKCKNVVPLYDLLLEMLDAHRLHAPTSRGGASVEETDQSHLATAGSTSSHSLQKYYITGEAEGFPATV

Assay [11] in a line: qHTS assay for small molecule activators of the nuclear factor-kappa B (NF-kB) signaling pathway (AID 651749; active = well fitted activation curve with a large enough effect in the signal ratio; the % refers to the signal ratio; note: % of control where 0% means no effect). The settings on record: NF-kB-bla ME-180 cells, beta-lactamase FRET ratio, 16 h; activation: stronger effect = higher value. An outline of the steps:
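FRET-based beta-lactamase detection in ME-180 cells reports NF-kB response-element-driven transcription following overnight (16 hr) compound treatment.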

The nature of assay [12]: qHTS assay for environmental chemicals that activate the Aryl hydrocarbon Receptor (AhR) signaling pathway (AID 651777; active = well fitted curve in the direction sought with a large enough effect; an effect the other way counts as inactive or inconclusive; note: % of control where 0% means no effect; nearly all actives have a fitted effect of over 15% in size). The settings on record: 1A2-DRE human hepatoma cells, luciferase, 24 h; activation: stronger effect = higher value. An outline of the steps: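 Concentration–response screening used 1,200 1A2-DRE cells per well, 24 hr compound exposure (37 C, 5% CO2), and One-Glo luminescence as the AhR-driven CYP1A2 reporter signal.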

Assay [13] can be described thus: qHTS assay for small molecule agonists of the antioxidant response element (ARE) signaling pathway measured by Nrf2-dependant transcriptional activity (AID 720636; active = well fitted curve in the direction sought with a large enough effect in the repeat runs; an effect the other way counts as inactive or inconclusive; note: % of control where 0% means no effect). Summed up:
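Attachment 6 hr at 37 C, then compound versus DMSO vehicle for 16 hr in ARE-luc HepG2 cells (1% dialyzed FBS); luminescence recorded 30 min after ONE-Glo addition at room temperature.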

Assay [14] is described as follows: qHTS assay for cell viability of HEK293 cells (AID 743288; active = well fitted curve in the direction sought with a large enough effect; an effect the other way counts as inactive or inconclusive; note: nearly all actives have a fitted effect of over 50% in size; note: potency is the fitted concentration of half-maximal effect; for max response: % is set by controls: 0 for no effect and ±100 for the full control effect). The settings on record: ATP luminescence (CellTiter-Glo), 18 h; max response: stronger effect = lower value. Summed up: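 HEK293, 18 h, 37 C, ATP luminescence. Cells at 2,000/well were allowed at least 5 h to settle before dosing; CellTiter-Glo developed 30 min at RT.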
The nature of assay [15]: qHTS assay for cell viability of the p53RE-bla HCT-116 cell line (AID 743292; active = well fitted curve in the direction sought with a large enough effect; an effect the other way counts as inactive or inconclusive; note: % is set by controls: 0 for no effect and ±100 for the full control effect; nearly all actives have a fitted effect of over 55% in size). Summed up: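 Compound-exposed HCT-116 (p53RE-bla) cells, 4,000 per well, were kept 16 h at 37 C following a 5 h preincubation. Cell number was estimated from total ATP by CellTiter-Glo luminescence read after 30 min at room temperature.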
Assay [16] deals with Nuclear receptor subfamily 1 group I member 2 (Rattus norvegicus) (UniProt Q9R1A7). The assay can be described thus: qHTS assay for small molecule activators of the rat pregnane X receptor (rPXR) signaling pathway (AID 651751; call rule not given here; note: 0% is about no effect). The settings on record: rPXR reporter cells, luciferase (One-Glo), 24 h.
Chain of Nuclear receptor subfamily 1 group I member 2 (Rattus norvegicus) (Q9R1A7 whole entry, looked up): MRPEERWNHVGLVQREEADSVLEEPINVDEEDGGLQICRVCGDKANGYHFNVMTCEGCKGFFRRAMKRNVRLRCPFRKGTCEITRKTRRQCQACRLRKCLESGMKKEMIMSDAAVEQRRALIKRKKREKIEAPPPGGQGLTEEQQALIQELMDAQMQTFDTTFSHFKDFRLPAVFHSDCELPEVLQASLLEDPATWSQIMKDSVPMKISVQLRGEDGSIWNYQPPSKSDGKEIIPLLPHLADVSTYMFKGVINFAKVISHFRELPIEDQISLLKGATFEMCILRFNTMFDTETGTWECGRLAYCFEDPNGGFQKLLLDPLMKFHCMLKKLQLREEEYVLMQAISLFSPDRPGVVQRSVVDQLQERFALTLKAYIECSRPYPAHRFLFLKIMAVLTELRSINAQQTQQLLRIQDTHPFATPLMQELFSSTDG
The target in assay [17] is DNA dC->dU-editing enzyme APOBEC-3G (Homo sapiens) (UniProt Q9HC16). The assay can be described thus: qHTS for inhibitors of Vif-A3G interactions: Validation (AID 588379; active = well fitted curve in the direction sought with a large enough effect; an effect the other way counts as inactive or inconclusive; note: 0% is about no effect). An outline of the steps:
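Yellow fluorescence (Ex 488, Em 500-530) of Vif-coexpressing HeLa A3G-eYFP cells, scanned by Acumen cytometer, reports blocked A3G degradation. Cells plated at 700/well overnight at 37 deg C before compound addition, then a further overnight compound incubation at 37 deg C.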

Assay [18] is described as follows: qHTS assay for small molecule activators of the human pregnane X receptor (PXR) signaling pathway (AID 720659; call rule not given here; note: 0% is about no effect).

Molecules are shown by their SMILES. Records with an inconclusive call do not appear. Active and inactive are the calls of the source. Unless noted, calls come from the whole dose curve.

Chain of Bile acid receptor (Homo sapiens) (Q96RI1 whole entry, looked up): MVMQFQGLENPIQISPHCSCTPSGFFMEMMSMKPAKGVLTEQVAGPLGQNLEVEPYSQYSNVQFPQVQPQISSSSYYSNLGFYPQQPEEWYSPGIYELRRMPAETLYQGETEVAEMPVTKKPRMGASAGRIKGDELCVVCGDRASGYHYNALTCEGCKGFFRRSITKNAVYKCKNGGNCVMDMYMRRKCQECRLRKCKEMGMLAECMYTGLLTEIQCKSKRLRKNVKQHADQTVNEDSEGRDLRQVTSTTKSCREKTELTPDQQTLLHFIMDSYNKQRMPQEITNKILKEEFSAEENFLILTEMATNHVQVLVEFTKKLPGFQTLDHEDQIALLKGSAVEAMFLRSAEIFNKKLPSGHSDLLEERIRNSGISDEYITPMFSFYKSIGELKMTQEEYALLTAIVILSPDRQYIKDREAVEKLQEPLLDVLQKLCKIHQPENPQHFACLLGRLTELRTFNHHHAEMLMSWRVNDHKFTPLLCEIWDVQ
Chain of Peroxisome proliferator-activated receptor delta (Homo sapiens) (Q03181 whole entry, looked up): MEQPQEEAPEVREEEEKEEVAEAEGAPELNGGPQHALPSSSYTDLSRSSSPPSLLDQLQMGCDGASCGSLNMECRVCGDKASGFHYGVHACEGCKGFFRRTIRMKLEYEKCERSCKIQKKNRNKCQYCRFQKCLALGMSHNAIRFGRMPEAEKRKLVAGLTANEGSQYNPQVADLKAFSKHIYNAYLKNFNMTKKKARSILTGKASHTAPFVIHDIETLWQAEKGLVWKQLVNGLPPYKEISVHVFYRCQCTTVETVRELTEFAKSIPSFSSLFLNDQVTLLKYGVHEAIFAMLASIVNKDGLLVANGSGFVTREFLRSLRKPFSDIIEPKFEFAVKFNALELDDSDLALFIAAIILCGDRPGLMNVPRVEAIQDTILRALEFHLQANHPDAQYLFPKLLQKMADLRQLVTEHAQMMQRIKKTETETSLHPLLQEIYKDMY
Chain of Retinoic acid receptor RXR-alpha (Homo sapiens) (P19793 whole entry, looked up): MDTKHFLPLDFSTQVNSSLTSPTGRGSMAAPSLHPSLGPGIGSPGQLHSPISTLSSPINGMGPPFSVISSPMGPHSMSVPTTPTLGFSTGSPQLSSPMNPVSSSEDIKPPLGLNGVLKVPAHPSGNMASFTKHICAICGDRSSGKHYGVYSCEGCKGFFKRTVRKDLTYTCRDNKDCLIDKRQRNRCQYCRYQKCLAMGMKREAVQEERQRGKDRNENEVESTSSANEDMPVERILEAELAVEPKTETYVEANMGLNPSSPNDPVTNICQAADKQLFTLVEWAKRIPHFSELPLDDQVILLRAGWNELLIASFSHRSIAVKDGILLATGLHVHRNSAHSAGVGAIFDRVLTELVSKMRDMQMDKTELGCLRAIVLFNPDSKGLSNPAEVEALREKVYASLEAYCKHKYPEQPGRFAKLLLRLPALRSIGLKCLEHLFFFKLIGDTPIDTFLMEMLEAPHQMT
Chain of DNA dC->dU-editing enzyme APOBEC-3G (Homo sapiens) (Q9HC16 whole entry, looked up): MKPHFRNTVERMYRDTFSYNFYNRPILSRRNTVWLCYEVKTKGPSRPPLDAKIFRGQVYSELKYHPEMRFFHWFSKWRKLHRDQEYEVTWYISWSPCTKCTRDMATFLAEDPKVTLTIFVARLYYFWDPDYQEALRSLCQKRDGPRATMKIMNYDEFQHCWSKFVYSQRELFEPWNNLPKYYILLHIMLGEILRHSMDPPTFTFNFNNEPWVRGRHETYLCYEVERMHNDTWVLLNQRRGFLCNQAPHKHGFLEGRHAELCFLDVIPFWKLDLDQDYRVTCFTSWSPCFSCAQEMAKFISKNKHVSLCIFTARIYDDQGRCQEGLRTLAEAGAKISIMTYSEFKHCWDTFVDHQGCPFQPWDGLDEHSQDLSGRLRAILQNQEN
Chain of Peroxisome proliferator-activated receptor gamma (Homo sapiens) (P37231 whole entry, looked up): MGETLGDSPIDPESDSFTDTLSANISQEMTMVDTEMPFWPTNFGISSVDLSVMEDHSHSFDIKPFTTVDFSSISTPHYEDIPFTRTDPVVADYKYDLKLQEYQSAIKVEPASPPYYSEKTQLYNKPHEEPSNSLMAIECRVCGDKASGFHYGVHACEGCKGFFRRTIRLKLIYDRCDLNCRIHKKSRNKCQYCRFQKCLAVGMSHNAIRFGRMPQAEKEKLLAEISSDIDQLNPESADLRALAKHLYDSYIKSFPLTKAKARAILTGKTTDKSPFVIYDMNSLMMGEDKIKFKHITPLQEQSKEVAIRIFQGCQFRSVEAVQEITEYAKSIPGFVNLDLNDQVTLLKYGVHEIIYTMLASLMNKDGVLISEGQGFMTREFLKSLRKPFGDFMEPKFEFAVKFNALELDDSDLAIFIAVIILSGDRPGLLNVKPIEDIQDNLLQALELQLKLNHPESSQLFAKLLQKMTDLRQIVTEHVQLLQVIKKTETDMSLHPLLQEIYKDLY

`C#CCN1CC(=O)N(COC(=O)[C@@H]2[C@@H](C=C(C)C)C2(C)C)C1=O`: the Potency result in assay [1], in assay [5], in [6] and in assay [9] was “inactive” throughout. The values for the activation in assay [2] and in assay [3] were 5.41% (inactive) and -0.459% (inactive), respectively. Besides, the max response in assay [4] is -9.7%; in [7], -19.9% (inactive). Moreover, the activity change % (negative = inhibition) in assay [8] was 21.3% (inactive).

For `CCN(CC)C(=O)N[C@@H]1C=C2c3cccc4[nH]cc(c34)C[C@H]2N(C)C1`, in assay [9], the Potency entry is “inactive”.

In the case of `CN(C)[C@@H](Cc1ccccc1)c1ccccc1`, the Potency result in assay [9] is “inactive”.

In the case of `C#C[C@]1(O)CC[C@H]2[C@@H]3CCC4=CC(=O)CCC4(C)[C@H]3CCC21C` (stereo partly specified), the Potency entry in [9] was “inactive”.

As for `C[C@]12CC[C@H]3[C@@H](CC[C@@]45O[C@@H]4C(=O)C(C#N)C[C@]35C)[C@@H]1CC[C@@H]2O` (stereo partly specified), the Potency result in [9] was “inactive”.

With `CC(C)=CC1C(C(=O)OCc2coc(Cc3ccccc3)c2)C1(C)C` (stereo unspecified), the Potency result in assay [10], in [1], in [5], in assay [6], in assay [13] and in assay [15] was “inactive” in each case. For the same compound, the activation in [2] is 3.82% (inactive); in [3], 2.93% (inactive); in assay [11] it was 0.13% (inactive); in assay [12], 3.96% (inactive). For the same compound, the max response is -29.1% in [4], 0.368% (inactive) in [14] and 7.41% (inactive) in [16].

In the case of `CC1=CC(=O)c2c(O)cccc2C1=O`, the compound was classed as inactive in [17].

With `N#Cc1c(Cl)c(Cl)c(Cl)c(C#N)c1Cl`, the Potency in assay [7] is 7.08 µM (active); in assay [8], 2.51 µM (active). The Potency entry in [13] was “inactive”.

For `O=C1C=C2C(=CCOC2O)O1` (stereo unspecified), the Potency entry in assay [10] is “inactive”. The activation in assay [11] was 2.18% (inactive). For the same compound, the Potency in assay [14] is 8.91 µM (active). Moreover, in assay [16], the max response is -14.8% (inactive). For the same compound, the compound was classed as inactive in [18].

For `CC1(C)S[C@H]2[C@@H](N)C(=O)N2[C@H]1C(=O)O`, in assay [17], the result was inactive.
